The source of these data is paper PMC10812921, “Transcriptional Coactivator BOB1 (OBF1, OCA-B) Modulates the Specificity of DNA Recognition by the POU-Domain Factors OCT1 and OCT2 in a Monomeric Configuration”.

Assay [1] deals with POU1 (OCT1 POU domain) (human, UniProt P14859 260-458). Kind of assay: EMSA-SELEX-seq; no BOB1; 20 mM Tris-HCl pH 7.6, 140 mM NaCl, 10% glycerol, 0.5 mM EDTA, 0.05% Triton X-100, 0.1 mg/mL BSA, 0.1 mg/mL poly(dI-dC), 5 mM DTT, room temperature, 20 min; high values mean tight binding. The conditions noted are these: protein: recombinant; dsDNA, one strand shown. Summed up: (§1)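 After expression in E. coli BL21, tagged POU-domain proteins were purified under denaturing conditions and then renatured. Each binding reaction held 30 ng protein and 300 ng of a PCR-amplified double-stranded random 35-nt library in 20 μL Tris–HCl pH 7.6 binding buffer, with or without 28 ng coactivator protein, for 20 min at RT. Bands holding complexes were cut from native 6% PAGE, eluted and PCR-amplified across four rounds, and the output was Illumina-sequenced. The value given for binding preference is the share, in percent, of sequenced 8-mers fitting a motif pattern.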
POU1 (OCT1 POU domain), sequence (P14859 260-458): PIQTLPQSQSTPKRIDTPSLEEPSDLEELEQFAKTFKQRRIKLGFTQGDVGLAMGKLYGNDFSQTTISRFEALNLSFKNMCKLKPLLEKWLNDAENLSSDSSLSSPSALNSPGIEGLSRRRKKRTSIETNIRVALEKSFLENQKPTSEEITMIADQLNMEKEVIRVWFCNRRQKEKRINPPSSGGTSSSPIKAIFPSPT

Assay [2] concerns the target T1, POU2 (OCT2 POU domain) (human, UniProt P09086 175-386).
T1 sequence: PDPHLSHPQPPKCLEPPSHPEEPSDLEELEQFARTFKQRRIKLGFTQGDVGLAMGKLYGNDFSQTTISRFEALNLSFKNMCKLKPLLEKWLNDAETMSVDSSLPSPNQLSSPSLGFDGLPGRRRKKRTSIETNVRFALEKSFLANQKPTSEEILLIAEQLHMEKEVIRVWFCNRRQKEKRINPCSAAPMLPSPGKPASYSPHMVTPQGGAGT
The description is as above. The conditions noted are these: protein: recombinant; dsDNA, one strand shown. Summed up: as §1

Assay [3] deals with POU1 (OCT1 POU domain);BOB1 (OBF1, OCA-B) (human;human, UniProt P14859;Q16633 260-458;1-256, |). Put plainly: EMSA-SELEX-seq; with BOB1 (ternary complex band); 20 mM Tris-HCl pH 7.6, 140 mM NaCl, 10% glycerol, 0.5 mM EDTA, 0.05% Triton X-100, 0.1 mg/mL BSA, 0.1 mg/mL poly(dI-dC), 5 mM DTT, room temperature, 20 min; high values mean tight binding. The conditions noted are these: protein: recombinant;recombinant; copies: 1;1; dsDNA, one strand shown. Summed up: as §1
(A gel shift assay detects complexes by their altered migration in electrophoresis.)

The target in assay [4] is T2, POU2 (OCT2 POU domain);BOB1 (OBF1, OCA-B) (human;human, UniProt P09086;Q16633 175-386;1-256, |).
T2 sequence 1: T1 sequence
T2 sequence 2: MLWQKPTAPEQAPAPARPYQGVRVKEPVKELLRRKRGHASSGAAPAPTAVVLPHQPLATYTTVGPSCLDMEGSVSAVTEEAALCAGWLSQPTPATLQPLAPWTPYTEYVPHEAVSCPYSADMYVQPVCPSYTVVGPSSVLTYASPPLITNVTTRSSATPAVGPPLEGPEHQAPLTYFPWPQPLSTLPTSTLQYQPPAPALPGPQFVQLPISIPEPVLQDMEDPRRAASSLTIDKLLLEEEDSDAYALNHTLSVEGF
The assay is described as above. The settings on record: protein: recombinant;recombinant; copies: 1;1; dsDNA, one strand shown. Summed up: as §1

Regarding AATGGAAG, the binding signal is 0.101 % of ANNNNAAN 8-mers in assay [1], 0.076 % of ANNNNAAN 8-mers in assay [2], 0.0644 % of ANNNNAAN 8-mers in assay [3] and 0.0792 % of ANNNNAAN 8-mers in assay [4].
For ACAGTAAT the same measures were 0.0614 % of ANNNNAAN 8-mers, 0.0725 % of ANNNNAAN 8-mers, 0.0406 % of ANNNNAAN 8-mers and 0.0553 % of ANNNNAAN 8-mers.
With AGAAAAAT, the binding signal in assay [1] was 0.0946 % of ANNNNAAN 8-mers; in assay [2], 0.0886 % of ANNNNAAN 8-mers; in assay [3], 0.0921 % of ANNNNAAN 8-mers; in assay [4], 0.09 % of ANNNNAAN 8-mers.
For AAGACAAG the same measures were 0.0259 % of ANNNNAAN 8-mers, 0.0305 % of ANNNNAAN 8-mers, 0.0261 % of ANNNNAAN 8-mers and 0.0281 % of ANNNNAAN 8-mers.
For AGCGAAAT the same measures were 0.0526 % of ANNNNAAN 8-mers, 0.0627 % of ANNNNAAN 8-mers, 0.0492 % of ANNNNAAN 8-mers and 0.0619 % of ANNNNAAN 8-mers.
For ATGCGAAG, in that order: 0.0538 % of ANNNNAAN 8-mers, 0.0604 % of ANNNNAAN 8-mers, 0.0523 % of ANNNNAAN 8-mers and 0.057 % of ANNNNAAN 8-mers.
ATCCCAAA: the binding signal in assay [1] was 0.0263 % of ANNNNAAN 8-mers; in assay [2] it was 0.0253 % of ANNNNAAN 8-mers; in assay [3], 0.0343 % of ANNNNAAN 8-mers; in assay [4] it was 0.0297 % of ANNNNAAN 8-mers.
For AGATCAAG, in that order: 0.0305 % of ANNNNAAN 8-mers, 0.0397 % of ANNNNAAN 8-mers, 0.0273 % of ANNNNAAN 8-mers and 0.0272 % of ANNNNAAN 8-mers.
For AGCTAAAT, in that order: 0.0652 % of ANNNNAAN 8-mers, 0.0633 % of ANNNNAAN 8-mers, 0.0738 % of ANNNNAAN 8-mers and 0.0479 % of ANNNNAAN 8-mers.
AAGTGAAC: the binding signal was 0.0233 % of ANNNNAAN 8-mers in assay [1], 0.0305 % of ANNNNAAN 8-mers in assay [2], 0.0254 % of ANNNNAAN 8-mers in assay [3] and 0.0388 % of ANNNNAAN 8-mers in assay [4].
For AGCGGAAT, in that order: 0.0622 % of ANNNNAAN 8-mers, 0.0725 % of ANNNNAAN 8-mers, 0.0546 % of ANNNNAAN 8-mers and 0.0636 % of ANNNNAAN 8-mers.
On to ATGGCAAA, for which the binding signal is 0.0774 % of ANNNNAAN 8-mers in assay [1], 0.057 % of ANNNNAAN 8-mers in assay [2], 0.113 % of ANNNNAAN 8-mers in assay [3] and 0.0776 % of ANNNNAAN 8-mers in assay [4].
For AACATAAC, in that order: 0.0526 % of ANNNNAAN 8-mers, 0.0506 % of ANNNNAAN 8-mers, 0.0347 % of ANNNNAAN 8-mers and 0.033 % of ANNNNAAN 8-mers.
For AATATAAG the same measures were 0.101 % of ANNNNAAN 8-mers, 0.123 % of ANNNNAAN 8-mers, 0.0886 % of ANNNNAAN 8-mers and 0.0966 % of ANNNNAAN 8-mers.
For ATTTAAAG the same measures were 0.183 % of ANNNNAAN 8-mers, 0.185 % of ANNNNAAN 8-mers, 0.152 % of ANNNNAAN 8-mers and 0.0759 % of ANNNNAAN 8-mers.
AAACAAAG: the binding signal in assay [1] is 0.114 % of ANNNNAAN 8-mers; in assay [2], 0.0742 % of ANNNNAAN 8-mers; in assay [3], 0.165 % of ANNNNAAN 8-mers; in assay [4] it was 0.0892 % of ANNNNAAN 8-mers.
For the sequence ACCTTAAC, the binding signal in assay [1] is 0.0118 % of ANNNNAAN 8-mers; in assay [2], 0.0173 % of ANNNNAAN 8-mers; in assay [3] it was 0.0152 % of ANNNNAAN 8-mers; in assay [4] it was 0.0149 % of ANNNNAAN 8-mers.
For ACTAGAAT, in that order: 0.0473 % of ANNNNAAN 8-mers, 0.061 % of ANNNNAAN 8-mers, 0.0589 % of ANNNNAAN 8-mers and 0.0438 % of ANNNNAAN 8-mers.
For ACCCTAAA the same measures were 0.0137 % of ANNNNAAN 8-mers, 0.0173 % of ANNNNAAN 8-mers, 0.0137 % of ANNNNAAN 8-mers and 0.0107 % of ANNNNAAN 8-mers.
For AGACGAAA the same measures were 0.0309 % of ANNNNAAN 8-mers, 0.0472 % of ANNNNAAN 8-mers, 0.0343 % of ANNNNAAN 8-mers and 0.0264 % of ANNNNAAN 8-mers.
On to AGTCCAAA, for which the binding signal in assay [1] is 0.0256 % of ANNNNAAN 8-mers; in assay [2], 0.0299 % of ANNNNAAN 8-mers; in assay [3], 0.0332 % of ANNNNAAN 8-mers; in assay [4], 0.0281 % of ANNNNAAN 8-mers.
For ACGATAAC the same measures were 0.0252 % of ANNNNAAN 8-mers, 0.0293 % of ANNNNAAN 8-mers, 0.0191 % of ANNNNAAN 8-mers and 0.0264 % of ANNNNAAN 8-mers.
For ATTCTAAT the same measures were 0.448 % of ANNNNAAN 8-mers, 0.532 % of ANNNNAAN 8-mers, 0.12 % of ANNNNAAN 8-mers and 0.152 % of ANNNNAAN 8-mers.
For AGACCAAG, in that order: 0.0137 % of ANNNNAAN 8-mers, 0.0121 % of ANNNNAAN 8-mers, 0.0164 % of ANNNNAAN 8-mers and 0.014 % of ANNNNAAN 8-mers.
Regarding ACAGCAAG, the binding signal in assay [1] was 0.0156 % of ANNNNAAN 8-mers; in assay [2], 0.0155 % of ANNNNAAN 8-mers; in assay [3], 0.0164 % of ANNNNAAN 8-mers; in assay [4] it was 0.014 % of ANNNNAAN 8-mers.
Take AAGATAAT: the binding signal in assay [1] was 0.138 % of ANNNNAAN 8-mers; in assay [2] it was 0.203 % of ANNNNAAN 8-mers; in assay [3], 0.0819 % of ANNNNAAN 8-mers; in assay [4] it was 0.129 % of ANNNNAAN 8-mers.
For AGGCCAAT, in that order: 0.0339 % of ANNNNAAN 8-mers, 0.0443 % of ANNNNAAN 8-mers, 0.0316 % of ANNNNAAN 8-mers and 0.0413 % of ANNNNAAN 8-mers.
For ACGGAAAT, in that order: 0.087 % of ANNNNAAN 8-mers, 0.099 % of ANNNNAAN 8-mers, 0.142 % of ANNNNAAN 8-mers and 0.0792 % of ANNNNAAN 8-mers.
For AGGCGAAC the same measures were 0.0183 % of ANNNNAAN 8-mers, 0.0247 % of ANNNNAAN 8-mers, 0.0207 % of ANNNNAAN 8-mers and 0.0305 % of ANNNNAAN 8-mers.
Take ACACGAAC: the binding signal in assay [1] was 0.0114 % of ANNNNAAN 8-mers; in assay [2], 0.0167 % of ANNNNAAN 8-mers; in assay [3], 0.0121 % of ANNNNAAN 8-mers; in assay [4], 0.0124 % of ANNNNAAN 8-mers.
